A selection: hits, their analogues and other compounds. The true share with any hit is near 2.3%.
M18AAP inhibitor: PfM18AAP inhibitors, malaria aminopeptidase, primary screen, biochemical, QFRET, recombinant enzyme. H-Glu-NHMec fluorogenic cleavage. M18 aspartyl aminopeptidase (Plasmodium falciparum 3D7). 290,000 compounds, 1.2% hits. inhibition, % at 7.35 µM;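 active means inhibition above the campaign mean inhibition over all tested compounds plus 3 SD, cut at about 28% in these data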;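 further: 0% = plate median of test compound wells and 100% = 2 mM ZnCl2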
FID counter: compounds displacing fluorescent DNA intercalator, primary screen, artefact control for HCV NS3 helicase inhibitor project, biochemical, FID fluorescence | DNA fluorescent intercalator displacement | inhibition, % at 7.9 µM | 290,000 compounds, 0.17% hits | AID 1845, 2009; in the data active means inhibition above about 37%;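 further: 0% = vehicle and 100% = reference compound; higher means more ethidium bromide displaced from hairpin DNA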
Kir21 block: inhibitors of mouse Kir2.1 inward-rectifier potassium channel | AID 1672, 2009 | HEK293-Kir2.1, FluxOR thallium flux fluorescence; stronger effect = lower value | 310,000 compounds, 0.85% hits | Inward rectifier potassium channel 2 (Mus musculus), P35561 | B-score at 10 µM;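 active means fluorescence ratio B-score at or below minus 3 SD of library scores, with starting-brightness B-score within 2 SD, cut at about -4.2 in these data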;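 further: channel flux triggered by added potassium and thallium sulfate stimulus; B-score of peak minus minimum fluorescence over baseline after thallium stimulus; more negative B-score means stronger Kir2.1 block with less thallium influx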
Rce1 inh: yeast Rce1p protease inhibitors, primary screen, biochemical, fluorescence, cell-free homogeneous; CAAX prenyl protease 2 (Saccharomyces cerevisiae (strain ATCC 204508 / S288c)), Q03530; yeast membranes, quenched prenylated peptide cleavage fluorescence; calls only; 290,000 compounds, 0.27% hits; AID 2563, 2010;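 active means fall in fluorescence gain of 50% or more versus controls, with final raw signal at or below 3038400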;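 further: plate controls were neutral control wells for no effect and wells lacking membranes for full effect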
Target sequence (Q03530 whole entry, looked up): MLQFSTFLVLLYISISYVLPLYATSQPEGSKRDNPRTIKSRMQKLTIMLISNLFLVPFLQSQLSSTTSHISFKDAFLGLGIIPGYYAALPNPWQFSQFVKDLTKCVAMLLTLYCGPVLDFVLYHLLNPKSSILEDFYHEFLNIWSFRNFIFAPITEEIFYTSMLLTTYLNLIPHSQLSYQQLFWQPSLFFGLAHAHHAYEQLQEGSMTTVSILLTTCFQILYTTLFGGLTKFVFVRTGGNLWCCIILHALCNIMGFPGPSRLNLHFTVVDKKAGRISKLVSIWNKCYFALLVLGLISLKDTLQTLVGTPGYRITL
Numbers without * were called inactive; i = inactive; x = no result given; + = active, no number.

SMILES | M18AAP inhibitor | FID counter | Kir21 block | Rce1 inh
S=c1[nH]nc(C2CCCCC2)n1/N=C/c1c(Cl)cccc1Cl | 3 | -25 | -0.01 | i
CCOC(=O)c1c(NC(=O)CSc2n[nH]c(CNc3ccccc3)n2)sc(C)c1C | 1 | -7 | 2.1 | x
NNC(=S)Nc1c(F)cc(F)cc1Br | 9 | -5 | -0.07 | i
O=C(Nc1ccc(N2CCOCC2)c(Cl)c1)c1cc2ccccc2o1 | 0 | -17 | 0.74 | +
COc1ccc(C(=O)N/C(=C\c2ccccc2)C(=O)Nc2ccc(C(=O)NCC(=O)O)cc2)cc1 | -9 | -36 | 0.05 | i
O=C(Cc1cc(=O)[nH][nH]1)N/N=C/c1c(F)cccc1Cl | 5 | -15 | -0.41 | i
CCOC(=O)Cc1nnc(NC(=O)c2ccccc2OCC)s1 | 3 | -19 | 0.68 | i
Nc1ccc(C(=O)N/N=C/c2cccc(Oc3ccccc3)c2)cc1 | -2 | -27 | -11* | i
CCSC1(SCC)N=C(N)C2(C#N)C(c3ccc(F)cc3)C12C#N (configuration not stated) | -8 | 12 | -4.7* | i
N#C/C(=C(/O)C(Cl)(Cl)Cl)c1nc2ccccc2[nH]1 | -1 | 1 | -0.63 | i
O=C(/C=C/c1cccnc1)c1ccc(O)cc1 | 5 | -1 | 0.42 | i
OCc1ccccc1SSc1ccccc1CO | x | x | -1.4 | i
CCN1C(=NCCc2cccs2)N[C@@H](c2cccs2)C(C(=O)OC)=C1C | 8 | 24 | -6* | i
C(=C\c1ccccc1)/C=N/Nc1nncc(-c2ccccc2)n1 | -9 | -5 | -0.08 | i
COc1ccc(C(=O)/C(=C\c2ccco2)N2C=CC=CC2=C(C#N)C#N)cc1 | -28 | 0 | -9.9* | i
CN1CCN(c2nc(-c3ccc(Cl)cc3)nc3ccccc23)CC1 | 15 | 39* | -1.9 | i
O=C1CC(=O)c2c1cccc2[N+](=O)[O-] | 34* | -8 | x | x
Cc1c(CCC(=O)O)c(=O)oc2cc(OCc3cccc(F)c3)ccc12 | -1 | -26 | 0.6 | +
CN(C(=O)CN1C(=O)C2C3CC(C(Br)C3Br)C2C1=O)C1CCCCC1 (configuration not stated) | -1 | -22 | 0.59 | i
CC(C)(C)c1nc(CN2CCOCC2)cc(CN2CCOCC2)c1O | -9 | 9 | -1.4 | i
COCCN(C(=O)COC(=O)c1cnc(C)cn1)c1c(N)n(Cc2ccccc2)c(=O)[nH]c1=O | x | x | -1 | i
CCN=C1S/C(=C\c2ccc(O)c(OCC)c2)C(=O)N1CC | 5 | -14 | -5.7* | i
Cc1ccc(CNC(=O)c2ccc(Cn3nc(C)c(Cl)c3C)o2)cc1 | -56 | -32 | -9* | i
CC1(C)CC(=O)C2=C(C1)NC(=S)C(C#N)C21CCCCC1 (configuration not stated) | 29* | -4 | -0.47 | i
O=[N+]([O-])c1ccc(-[n+]2ccc3ccccc3c2)c([N+](=O)[O-])c1 | x | x | -4.7* | i
SMILES | M18AAP inhibitor | FID counter | Kir21 block | Rce1 inh
COCCN(C(=O)COC(=O)CCOc1ccccc1)c1c(N)n(Cc2ccccc2)c(=O)[nH]c1=O | x | x | 0.85 | i
O=c1[nH]c2cc3c(cc2cc1CN(Cc1ccccc1)Cc1nnnn1Cc1ccco1)OCCO3 | 30* | -8 | -0.27 | i
Cc1ccc2nc(-c3ccc(NC(=O)CSCC(=O)O)cc3)sc2c1 | 6 | -7 | 1.3 | i
CCOC(=O)c1sc(NC(=O)Cc2ccc(C)cc2)nc1C | 2 | -6 | -4.3* | i
CCNC(=S)NNC(=O)c1csc(C)c1 | 28* | -3 | -1 | i
CN(C)c1ccc(/C=C/c2ccc3c4ccccc4ccc3[n+]2-c2ccccc2)cc1 | 3 | 78* | x | x
C=CCn1c(-c2ccccc2)n[nH]c1=S | 14 | -4 | 1.6 | i
CC(C)(C)c1ccc(OCCCCCCN2CCNCC2)cc1 | x | x | -0.23 | x
CN(C)c1ccc(/C=N/NC(=O)CNC(=O)c2ccco2)cc1 | -3 | -3 | 0.57 | +
O=C(NNC(=O)c1ccc[nH]1)c1cccc(C(F)(F)F)c1 | 1 | -4 | 1.5 | i
CN(C)CCNC(=O)/C(=C/c1ccc(-c2ccc(Cl)cc2Cl)o1)NC(=O)c1ccccc1 | 0 | 13 | -5.6* | i
COc1ccc(C(C)=O)cc1COc1cccc2c1OC(C)(C)C2 | -4 | -46 | -5* | i
Cc1ccc(NC(=O)CN2CCN(Cc3ccccc3)CC2)cc1F | -2 | 0 | -0.18 | i
C(=N\Nc1nc2ccccc2[nH]1)/c1ccc2c(c1)OCO2 | 29* | 31 | 0.49 | i
O=C1CSC(c2cccnc2)N1Cc1ccc(Cl)cc1Cl (configuration not stated) | -3 | -10 | -4.4* | i
CC1CCCCN1C(=O)Cn1c(=O)oc2cc(S(=O)(=O)N3CCCC3)ccc21 (configuration not stated) | -4 | -25 | -1.1 | i
CCN(CC)c1ccc(C=Nc2cccnc2Cl)c(O)c1 | 31* | 1 | 0.19 | i
Cc1ccc(-c2cc(-c3ccccc3)c(C#N)c(Br)n2)cc1 | 1 | -7 | 1.9 | +
CN(CCOc1ccccc1)CC(=O)Nc1cc([N+](=O)[O-])ccc1Cl | -3 | 6 | -4.7* | i
Nc1ccc(S(=O)(=O)N2CCCc3ccccc32)cc1 | 0 | 0 | -5.7* | i
Cc1cc(C)c(NC(=O)CCN2C(=O)c3ccccc3S2(=O)=O)c(C)c1 | x | x | -1.1 | i
Cc1ccccc1NC(=O)CCCN1C(=O)C2CC=CCC2C1=O (configuration not stated) | 1 | -9 | 0.36 | i
CN(C)CCNC(=O)C1(O)c2cc(Br)ccc2NC(=O)N1c1ccc(Cl)cc1 (configuration not stated) | 5 | -2 | -0.72 | i
Cc1nc(N2CCOCC2)c2cc(-c3ccccc3)sc2n1 | -5 | -18 | -1 | +
Oc1ccc(CN2CCc3ccccc3C2)c2cccnc12 | 11 | -8 | -10* | i
SMILES | M18AAP inhibitor | FID counter | Kir21 block | Rce1 inh
Cc1cc(/C=N/n2cnnc2)c(C)n1-c1cccc(Cl)c1 | 29* | -1 | -1.5 | i
O=C(NCc1cnn(-c2ccccc2)c1)C1CCC(=O)N(C2CC2)C1 (configuration not stated) | 2 | -7 | -1.4 | i
CCCCC(O)(CCN1CCOCC1)c1ccc(Cl)cc1 (configuration not stated) | 1 | 49* | -0.79 | i
Cc1ccc(C(C)C)c(OCC(=O)NCC(c2cccs2)N2CCOCC2)c1 (configuration not stated) | x | x | -6.2* | i
COc1ccc(CCNC(=O)/C(C#N)=C/c2cccc(OCc3ccccc3)c2)cc1OC | 0 | -9 | -4.4* | i
Cc1ccc(-n2nc3c(N4CCC(C(=O)NCCc5ccccc5C)CC4)nnc(C)c3c2C)cc1 | 15 | 37* | 1.6 | i
Cc1ccc(/C=C(\C#N)C(=O)N2CCCC2)c(C)c1 | -1 | -9 | 0.55 | i

Bioassay records (PubChem)
